The source of these data is PubChem BioAssay (Tox21).

Unmarked numbers belong to inactive results. Inconclusive results are not listed. Activity calls are given as the source filed them. Unless noted, the call rests on the fitted dose curve; in most records, active means well fitted curve in the direction sought with a large enough effect in the repeat runs; inconclusive means weak or mixed curves; inactive means no such curve, though single readings can be large; an effect the other way counts as inactive or inconclusive.

Experiment [1] is described as follows: qHTS assay for small molecule agonists of the p53 signaling pathway (AID 651631; calls by dose curve; further: nearly all actives have a fitted effect of over 15% in size). A digest of the protocol: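 p53RE-bla HCT-116 cells; compounds 16 h, 37 °C; LiveBLAzer B/G FRET substrate 2 h RT; fluorescence intensity read-out, qHTS format.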
In general terms: Quantitative high-throughput screening tests each substance at several concentrations.

Experiment [2] is described as follows: qHTS assay for small molecule agonists of the p53 signaling pathway - cell viability (AID 651633; calls by dose curve;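 further: p53RE-bla HCT reporter cells with a stable beta-lactamase p53 reporter; series mostly up to about 83 µM; nearly all actives have a fitted effect of over 30% in size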). The essentials: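 Viability counter-read: CellTiter-Glo luminescence (30 min, room temperature) in the same p53RE-bla plates. These plates had been exposed to compounds for 16 h at 37 C.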
Experiment [3] is described as follows: qHTS assay for small molecule disruptors of the mitochondrial membrane potential - cell viability (AID 720634; calls by dose curve;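 further: human HepG2 liver cancer cells; series mostly up to about 83 µM; nearly all actives have a fitted effect of over 20% in size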). The essentials:
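ATP-based luminescent viability readout (CellTiter-Glo, 30 min, room temperature) in HepG2 cells multiplexed with the m-MPI membrane potential dye; compound exposure lasted 1 hr at 37 C.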

The nature of experiment [4]: qHTS assay to test for compound auto fluorescence at 590 nm (red) in HepG2 cells (AID 720674). A digest of the protocol:
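1 hr compound incubation on HepG2 cells, 37 C, 5% CO2; plate read ex 540 nm / em 590 nm; intensities reported as Rose Bengal sodium equivalents.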

Experiment [5] can be described thus: qHTS assay to test for compound auto fluorescence at 535 nm (green) in HepG2 cells (AID 720675).
Experiment [6] in a line: qHTS assay to test for compound auto fluorescence at 590 nm (red) in HEK293 cells (AID 720679). A digest of the protocol:
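Red autofluorescence, HEK293 cells: 2,000 cells/well; attach 4-5 hr 37C; add 23 nL cpd or DMSO; incubate o/n 37C 5% CO2; read Ex540/Em590; Rose Bengal sodium reference.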

Experiment [7] can be described thus: qHTS assay for small molecules that induce genotoxicity in human embryonic kidney cells expressing luciferase-tagged ATAD5 - cell viability (AID 651634; calls by dose curve; further: nearly all actives have a fitted effect of over 25% in size). A digest of the protocol: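 After 15.5 hr incubation with compound at 37C, 5% CO2, HEK293T ATAD5-luciferase cells received CellTiter-Fluor reagent; fluorescence intensity was quantified following 30 min at 37C.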

The nature of experiment [8]: qHTS assay for small molecule disruptors of the mitochondrial membrane potential (AID 720635). Further: potency means the concentration at half of the fitted maximal effect. The essentials:
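Mitochondrial membrane potential tracked with Mito-MPS dye, red aggregates (ex 540/em 590 nm) against green monomers (ex 490/em 535 nm). Compound treatment 1 hr at 37C, dye 30 min in HepG2.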

A short description of experiment [9]: qHTS assay to test for compound auto fluorescence at 460 nm (blue) in HEK293 cells (AID 720678). A digest of the protocol: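 Intrinsic compound fluorescence is recorded in live HEK293 cultures after overnight incubation at 37C, 5% CO2, using excitation 405 nm and emission 460 nm. Values are referenced to triamterene.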
Experiment [10] in a line: qHTS assay for small molecules that induce genotoxicity in human embryonic kidney cells expressing luciferase-tagged ATAD5 (AID 651632). Further: nearly all actives have a fitted effect of over 15% in size. A digest of the protocol:
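Quantitative HTS in HEK293T expressing luciferase-tagged ATAD5, whose levels rise upon DNA damage. Exposure ran 16 hr at 37C and 5% CO2, with luminescence read 30 min after Amplite addition at room temperature.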
On the % scale 0 is the no-effect control and ±100 the full control effect.

With `CCCCOCCOC(=O)COc1ccc(Cl)cc1Cl`, the compound was called inactive in experiment [1], in experiment [2], in experiment [3], in experiment [4], in [5] and in [6].
On to `Nc1nc(-c2ccccc2)c(Br)c(=O)[nH]1`, for which the compound was called inactive in experiment [1], in [2], in [3], in experiment [4], in [5] and in experiment [9]. In experiment [6], the result was inactive. In addition, the Potency entry in [7] and in experiment [8] was “inactive” in each case.
`O=C(O)CNC(=O)CNC(=O)CNC(=O)CSC(=O)c1ccccc1`: the outcome in [10], in [2], in experiment [3], in experiment [4], in [5] and in experiment [9] was inactive. Moreover, in experiment [6], the compound was classed as inactive. Moreover, the Potency entry in [7] and in [8] was “inactive” in each case.
Take `O=C(O)CSCC(=O)NC1CCSC1=O` (stereo not given): the compound was called inactive in experiment [1], in experiment [2], in experiment [4], in experiment [5], in experiment [9] and in experiment [6]. In addition, the Potency result in [7] and in [8] was “inactive” in each case.
Turning to `CC(=O)CC(=O)OC(C)(C)C`, the compound was called inactive in experiment [1], in experiment [3], in experiment [4], in experiment [5], in [9] and in experiment [6]. For the same compound, the Potency entry in experiment [7] and in experiment [8] was “inactive” throughout.
As for `C=CC(=O)CCCCC`, the compound was called inactive in experiment [1], in experiment [3], in [4], in [5], in [9] and in [6]. The Potency entry in experiment [7] is “inactive”.
Turning to `Cc1ncc([N+](=O)[O-])n1CC(C)O` (stereo not given), the result in experiment [1], in experiment [2], in experiment [3], in [4] and in experiment [5] was inactive. Also, the Potency entry in experiment [8] is “inactive”.
On to `Cc1ccc(C(C)NC(=O)[C@@H](NC(=O)OC(C)C)C(C)C)cc1` (stereo not given in full), for which the compound was classed as inactive in experiment [10], in [2], in [3], in [4], in experiment [5] and in experiment [9]. Further, in experiment [6], the compound was classed as inactive. Besides, the Potency result in experiment [7] and in experiment [8] was “inactive” each time.
In the case of `CC(N)CCCC(C)(C)O` (stereo not given), the result in experiment [10], in experiment [2], in [3], in experiment [4], in experiment [5] and in experiment [9] was inactive. Further, the compound was called inactive in experiment [6]. The Potency result in [7] and in [8] was “inactive” each time.
As to `O=C(Cn1ccnc1[N+](=O)[O-])NCc1ccccc1`, the compound was called inactive in experiment [1], in experiment [2], in experiment [3], in experiment [4], in experiment [5] and in [9]. In experiment [6], the result was inactive. For the same compound, the Potency entry in experiment [8] was “inactive”.
As to `CCn1cc(C(=O)O)c(=O)c2cnc(N3CCCC3)nc21`, the outcome in [10], in [2] and in [3] was inactive. The Potency result in experiment [7] and in experiment [8] was “inactive” each time. Also, the fluorescence, relative to Rose Bengal in [4] was -0.176% [at 18.6 µM]. In experiment [5], the fluorescence, % of fluorescein control was -0.162% [at 18.6 µM]. For the same compound, the fluorescence, % of triamterene in experiment [9] was 0.0274% [at 18.6 µM].
Take `CN(C)CCCO[C@@H]1[C@H]2OC(C)(C)O[C@H]2O[C@@H]1C(O)CO` (stereo not given in full): the result in [10], in experiment [2], in [3], in experiment [4], in [5] and in experiment [9] was inactive. The compound was classed as inactive in experiment [6]. Further, the Potency entry in [7] and in experiment [8] was “inactive” in each case.
Take `CC(=O)c1cc(C)oc1C`: the outcome in [1], in [2], in experiment [3], in [4], in [5] and in [9] was inactive. Besides, the compound was classed as inactive in [6]. Besides, the Potency entry in experiment [7] was “inactive”.
With `CCOCCOCC`, the result in [1], in experiment [2], in experiment [3], in [4], in experiment [5] and in [9] was inactive. Further, in [6], the call was inactive. For the same compound, the Potency entry in [7] was “inactive”.
Consider `C#CCN[C@@H]1CCc2ccccc21`, for which the outcome in [1], in experiment [3], in experiment [4], in experiment [5], in [9] and in experiment [6] was inactive. Moreover, the Potency result in [7] and in experiment [8] was “inactive” in each case.
On to `CC(C)c1ccc(C=O)cc1`, for which the call in experiment [1], in [3], in experiment [4], in experiment [5], in experiment [9] and in experiment [6] was inactive. Further, the Potency result in experiment [7] and in experiment [8] was “inactive” throughout.
Take `COc1cc2c(cc1OC)C(=O)C(CC1CCN(Cc3ccccc3)CC1)C2` (stereo not given): the outcome in experiment [10], in [2], in [3], in [4], in experiment [5] and in experiment [9] was inactive. The Potency entry in experiment [7] and in [8] was “inactive” each time.
Turning to `CC(=O)CCC1=C(C)CCCC1(C)C`, the outcome in experiment [10], in [2], in experiment [3], in experiment [4], in experiment [5] and in experiment [9] was inactive. The Potency entry in [7] and in [8] was “inactive” in each case.
Consider `CC(C)[C@H]1CC[C@H](C)C[C@@H]1O`, for which the outcome in [10], in [2], in experiment [3], in experiment [5] and in experiment [9] was inactive. The Potency entry in [7] and in [8] was “inactive” throughout.
`COC(=O)c1cccc(Cl)c1`: the compound was called inactive in experiment [10], in [2], in [3], in experiment [5], in [9] and in experiment [6]. Moreover, the Potency entry in experiment [7] and in [8] was “inactive” each time.
Regarding `CC(=O)C(C)O` (stereo not given), the compound was called inactive in experiment [10], in experiment [2], in experiment [3], in experiment [4], in [5] and in experiment [6]. Further, the Potency result in experiment [7] and in experiment [8] was “inactive” throughout.
As to `O=C=NCC1CCCC(CN=C=O)C1` (stereo not given), the result in experiment [10], in [2], in experiment [3], in [4], in [5] and in [6] was inactive. Further, the Potency entry in [7] was “inactive”.
For the compound `CC(=O)OC1CCCCC1C(C)(C)C` (stereo not given), the compound was classed as inactive in experiment [10], in experiment [2], in [3], in experiment [4], in experiment [5] and in experiment [9]. Moreover, in experiment [6], the result was inactive. The Potency entry in [7] and in experiment [8] was “inactive” each time.
Consider `CCCc1ccc(O)cc1`, for which the result in [10], in experiment [2], in experiment [3], in experiment [4], in experiment [5] and in experiment [6] was inactive. Also, the Potency result in experiment [7] was “inactive”. In addition, the Potency in experiment [8] is 54.5 µM (active).
With `CC1CC(=O)CC(C)(C)C1` (stereo not given), the compound was classed as inactive in experiment [10], in experiment [2], in experiment [3], in experiment [4], in experiment [5] and in experiment [9]. In addition, the Potency entry in experiment [7] is “inactive”.
With `O=C1c2ccccc2C(=O)c2cc(Cl)ccc21`, the activation in experiment [10] is 2.88% [at 8.08 µM]. In addition, the activity change, negative = cytotoxicity is -10.5% [at 8.08 µM] in experiment [2] and 3.06% [at 8.08 µM] in experiment [3]. Further, the activity, negative = cytotoxicity in experiment [7] is 10.7% [at 8.08 µM]. Moreover, the fluorescence, relative to Rose Bengal in [4] is -0.0283% [at 3.72 µM]. Moreover, the fluorescence, % of fluorescein control in [5] was -0.0348% [at 3.72 µM]. The fluorescence, % of triamterene in experiment [9] was -0.0543% [at 3.72 µM]. Also, the fluorescence, % of fluorescent control in experiment [6] is -0.785% [at 3.72 µM].
Turning to `Cc1ccc(C(=O)O)cc1[N+](=O)[O-]`, the compound was classed as inactive in experiment [10], in [2], in [3], in experiment [4], in experiment [5] and in [6]. The Potency entry in experiment [7] and in [8] was “inactive” each time.
In the case of `CCCSSCCC`, the call in experiment [10], in [2], in experiment [3], in [4], in [5] and in [9] was inactive. In addition, in experiment [6], the compound was classed as inactive. For the same compound, the Potency result in experiment [7] and in experiment [8] was “inactive” each time.
`O=C(CCCCC(=O)Nc1c(I)cc(I)c(C(=O)O)c1I)Nc1c(I)cc(I)c(C(=O)O)c1I`: the call in experiment [10], in [2], in experiment [3], in experiment [5] and in experiment [9] was inactive. For the same compound, the Potency result in experiment [7] and in experiment [8] was “inactive” in each case.
